This is an account of results in PubChem BioAssay (EPA / NIEHS).

Inconclusive results are not listed. Some structures have more than one record in an assay (separate samples or runs), and their calls can disagree. Active and inactive are the calls of the source. Rule for the calls, unless noted: active = hit-call score of the fitted dose curve at least 0.9, where 1 is the maximum; inconclusive = response in the unintended direction; inactive = score below 0.9.

The target of assay [1] is human Matrix Metalloproteinase-1 (MMP1), MMP1 (gene 4312) (UniProt P03956). As to the kind of experiment: NVS_ENZ_hMMP1: NovaScreen (NVS) Enzymatic Assay for human Matrix Metalloproteinase-1 (MMP1) (AID 2283181). An outline of the steps: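 Human MMP1 enzyme activity measured by fluorescence 1 h after dosing, cell-free, with a specific substrate. Screened in duplicate at 25 uM; hits (e.g. 30% inhibition) run in concentration-response up to 50 uM; loss of signal versus DMSO.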
Sequence of human Matrix Metalloproteinase-1 (MMP1), MMP1 (gene 4312) (P03956 whole entry, looked up): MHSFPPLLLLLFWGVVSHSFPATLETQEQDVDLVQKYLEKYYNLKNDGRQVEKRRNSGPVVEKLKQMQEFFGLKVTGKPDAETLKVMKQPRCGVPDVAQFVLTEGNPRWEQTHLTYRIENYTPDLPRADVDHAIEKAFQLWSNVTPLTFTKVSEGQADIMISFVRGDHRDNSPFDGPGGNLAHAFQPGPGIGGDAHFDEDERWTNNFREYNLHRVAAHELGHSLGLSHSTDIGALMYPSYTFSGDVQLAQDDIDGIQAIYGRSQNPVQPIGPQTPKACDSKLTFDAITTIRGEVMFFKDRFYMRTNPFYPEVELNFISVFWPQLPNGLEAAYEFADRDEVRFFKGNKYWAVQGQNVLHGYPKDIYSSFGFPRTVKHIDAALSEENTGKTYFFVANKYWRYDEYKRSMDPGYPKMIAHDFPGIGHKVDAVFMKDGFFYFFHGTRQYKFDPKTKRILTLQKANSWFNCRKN

The nature of assay [2]: ATG_M_32_XSP2: Attagene TRANS-FACTORIAL Multi-Species (XSP2) HepG2 Assay for M19 Transcription Factor (Internal Marker) (AID 2283826). Put shortly:
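Read-out: fluorescent reporter mRNA fragments resolved by capillary electrophoresis after RT-PCR, gain-of-signal versus DMSO baseline. Cells were human HepG2 carrying transfected multi-reporter units, exposed 24 h. Medium contained 3 nM 6-alpha-fluorotestosterone plus 1.5 nM norgestrel.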

Assay [3] has as its target human Protein Tyrosine Phosphatase Receptor Type C (PTPRC), PTPRC (gene 5788) (UniProt P08575). As to the kind of experiment: NVS_ENZ_hPTPRC: NovaScreen (NVS) Enzymatic Assay for human Protein Tyrosine Phosphatase Receptor Type C (PTPRC) (AID 2283212). An outline of the steps:
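Yeast-extracted human PTPRC used in a cell-free colorimetric enzyme activity read-out, 1 h after dosing. Primary screen in duplicate at 25 uM; actives rerun in concentration-response up to 50 uM, DMSO as baseline.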

The target of assay [4] is rat Monoamine Oxidase, MAO-B, Central (MAOBC), Maob (gene 25750) (UniProt P19643). As to the kind of experiment: NVS_ENZ_rMAOBC: NovaScreen (NVS) Enzymatic Assay for rat Monoamine Oxidase, MAO-B, Central (MAOBC) (AID 2283238). An outline of the steps:
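Compounds were first tested in duplicate at 25 uM against MAO-B from rat brain tissue; those passing the inhibition threshold were retested in concentration series up to 50 uM. Radiodetection by scintillation counting at 1.17 h, analysed against DMSO baseline.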

For assay [5], the target named is human Phosphatase and Tensin Homolog (PTEN), PTEN (gene 5728) (UniProt P60484). As to the kind of experiment: NVS_ENZ_hPTEN: NovaScreen (NVS) Enzymatic Assay for human Phosphatase and Tensin Homolog (PTEN) (AID 2283203). Put shortly: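 Cell-free recombinant human PTEN with fluorescent substrate; product separated by electrophoretic mobility shift and read by fluorescence 1 h after dosing. Primary screen in duplicate at 25 uM, actives followed in concentration series versus DMSO.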
Sequence of human Phosphatase and Tensin Homolog (PTEN), PTEN (gene 5728) (P60484 whole entry, looked up): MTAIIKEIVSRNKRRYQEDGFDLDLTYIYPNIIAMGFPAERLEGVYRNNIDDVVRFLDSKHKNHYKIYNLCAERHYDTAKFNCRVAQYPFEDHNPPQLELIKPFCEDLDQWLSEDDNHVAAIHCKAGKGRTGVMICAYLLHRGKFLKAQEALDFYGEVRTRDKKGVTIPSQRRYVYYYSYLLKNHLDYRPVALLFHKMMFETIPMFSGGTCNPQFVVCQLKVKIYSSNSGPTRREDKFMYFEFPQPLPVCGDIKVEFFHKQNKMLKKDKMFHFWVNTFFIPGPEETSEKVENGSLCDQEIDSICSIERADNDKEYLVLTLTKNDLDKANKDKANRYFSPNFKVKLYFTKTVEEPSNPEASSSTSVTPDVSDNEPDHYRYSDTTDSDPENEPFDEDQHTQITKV

For assay [6], the target named is Voltage-dependent N-type calcium channel subunit alpha-1B (Rattus norvegicus) (UniProt Q02294). As to the kind of experiment: NVS_IC_rCaChN: NovaScreen (NVS) Ion Channel Assay for rat Calcium Channel, Type N (CaChN) (AID 2283317).
Assay [7] addresses rat Oxytocin Receptor (OXT), Oxtr (gene 25342) (UniProt P70536). As to the kind of experiment: NVS_GPCR_rOXT: NovaScreen (NVS) G Protein-Coupled Receptor Assay for rat Oxytocin Receptor (OXT) (AID 2283330). An outline of the steps: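 Radioligand displacement on rat uterine membranes, 1 h incubation, filter-based scintillation counting. Chemicals were screened in duplicate at 25 uM, and those passing threshold were retested in concentration-response up to 50 uM. Loss of binding was fitted versus DMSO.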

The test system of assay [8] is rat Monoamine Oxidase, MAO-A, Peripheral (MAOAP), gene 29253. As to the kind of experiment: NVS_ENZ_rMAOAP: NovaScreen (NVS) Enzymatic Assay for rat Monoamine Oxidase, MAO-A, Peripheral (MAOAP) (AID 2283237). An outline of the steps: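 Rat liver mitochondrial membranes served as the MAO-A source, with enzyme activity measured by radiometric scintillation counting 1.17 hours after dosing. Loss of signal was fitted against DMSO; primary screen used 25 uM in duplicate, follow-up used concentration series.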

Assay [9] concerns the target rat Monoamine Oxidase, MAO-B, Peripheral (MAOBP), Maob (gene 25750) (UniProt P19643). As to the kind of experiment: NVS_ENZ_rMAOBP: NovaScreen (NVS) Enzymatic Assay for rat Monoamine Oxidase, MAO-B, Peripheral (MAOBP) (AID 2283242).
For assay [10], the system named is rat Monoamine Oxidase, MAO-A, Central (MAOAC), gene 29253. As to the kind of experiment: NVS_ENZ_rMAOAC: NovaScreen (NVS) Enzymatic Assay for rat Monoamine Oxidase, MAO-A, Central (MAOAC) (AID 2283243).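 Note: potency refers to inhibition seen as signal drop below DMSO baseline.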 Put shortly:
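Rat brain tissue extract served as the cell-free enzyme source; activity was measured by radiometric scintillation counting 1.5 hours after compound addition. Loss of signal relative to DMSO baseline indicated inhibition; primary screen at 25 uM in duplicate.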

Assay [11] concerns the target human p21 Activated Kinase 4 (PAK4), PAK4 (gene 10298) (UniProt O96013). As to the kind of experiment: NVS_ENZ_hPAK4: NovaScreen (NVS) Enzymatic Assay for human p21 Activated Kinase 4 (PAK4) (AID 2283189). Put shortly: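 Cell-free recombinant human PAK4 activity assay; fluorescent substrate and product separated by electrophoretic mobility shift, read 1 h after dosing. Initially tested in duplicate at 25 uM, relative to DMSO baseline.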

The target of assay [12] is Bile acid receptor (Homo sapiens) (UniProt Q96RI1). As to the kind of experiment: NVS_NR_hFXR_Agonist: NovaScreen (NVS) Nuclear Receptor Binding Assay for human Farnesoid X Receptor Agonism (FXR) (AID 2283347). An outline of the steps: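 Cell-free TR-FRET binding assay with extracted human FXR protein, agonist format, read 1 h after dosing. Primary screen at 25 uM single concentration in duplicate, actives retested in concentration series; gain of signal versus DMSO.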
Sequence of Bile acid receptor (Homo sapiens) (Q96RI1 whole entry, looked up): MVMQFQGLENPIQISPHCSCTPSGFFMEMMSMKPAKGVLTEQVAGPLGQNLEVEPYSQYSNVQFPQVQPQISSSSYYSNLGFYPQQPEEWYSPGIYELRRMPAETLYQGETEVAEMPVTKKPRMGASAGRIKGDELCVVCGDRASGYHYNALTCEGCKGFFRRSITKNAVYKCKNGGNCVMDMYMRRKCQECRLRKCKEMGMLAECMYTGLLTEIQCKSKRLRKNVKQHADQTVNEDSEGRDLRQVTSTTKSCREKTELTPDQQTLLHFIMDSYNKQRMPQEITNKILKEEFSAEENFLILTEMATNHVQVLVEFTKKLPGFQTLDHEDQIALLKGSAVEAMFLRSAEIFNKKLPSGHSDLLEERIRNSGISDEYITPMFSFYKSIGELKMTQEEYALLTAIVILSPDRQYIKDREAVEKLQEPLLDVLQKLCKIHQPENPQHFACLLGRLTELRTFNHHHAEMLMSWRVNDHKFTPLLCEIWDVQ

A short description of assay [13]: CCTE_Harrill_HTTr_Apoptosis_PRF_DMEM_12hr: (Pilot) CCTE's 12-hour Apoptosis Assessment for the High-Throughput Transcriptomics (HTTr) Platform, in MCF-7 cells cultured in phenol red-free DMEM + 10% charcoal-stripped fetal bovine serum, Harrill Lab (AID 2283985; active = hit-call score of the fitted dose curve at least 0.9, where 1 is the maximum; inactive = score below 0.9). An outline of the steps: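 MCF-7 cells in phenol red-free DMEM with 10% charcoal-stripped FBS, eight-point dilution series, 12 h exposure. Caspase-3/7 activation imaged by high content imaging with CellEvent Green reagent; bidirectional fit vs DMSO.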

Assay [14] concerns the target human Tyrosine Protein Kinase Receptor Tie-2 (Tie2), TEK (gene 7010) (UniProt Q02763). As to the kind of experiment: NVS_ENZ_hTie2: NovaScreen (NVS) Enzymatic Assay for human Tyrosine Protein Kinase Receptor Tie-2 (Tie2) (AID 2283225). Put shortly:
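Recombinant human Tie2 kinase activity was read cell-free by fluorescence with electrophoretic mobility shift, 1 hour after dosing. The screen used 25 uM in duplicate, then concentration-response up to 50 uM. Signal loss was scored against DMSO.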

Sequence of human Protein Tyrosine Phosphatase Receptor Type C (PTPRC), PTPRC (gene 5788) (P08575 whole entry, looked up): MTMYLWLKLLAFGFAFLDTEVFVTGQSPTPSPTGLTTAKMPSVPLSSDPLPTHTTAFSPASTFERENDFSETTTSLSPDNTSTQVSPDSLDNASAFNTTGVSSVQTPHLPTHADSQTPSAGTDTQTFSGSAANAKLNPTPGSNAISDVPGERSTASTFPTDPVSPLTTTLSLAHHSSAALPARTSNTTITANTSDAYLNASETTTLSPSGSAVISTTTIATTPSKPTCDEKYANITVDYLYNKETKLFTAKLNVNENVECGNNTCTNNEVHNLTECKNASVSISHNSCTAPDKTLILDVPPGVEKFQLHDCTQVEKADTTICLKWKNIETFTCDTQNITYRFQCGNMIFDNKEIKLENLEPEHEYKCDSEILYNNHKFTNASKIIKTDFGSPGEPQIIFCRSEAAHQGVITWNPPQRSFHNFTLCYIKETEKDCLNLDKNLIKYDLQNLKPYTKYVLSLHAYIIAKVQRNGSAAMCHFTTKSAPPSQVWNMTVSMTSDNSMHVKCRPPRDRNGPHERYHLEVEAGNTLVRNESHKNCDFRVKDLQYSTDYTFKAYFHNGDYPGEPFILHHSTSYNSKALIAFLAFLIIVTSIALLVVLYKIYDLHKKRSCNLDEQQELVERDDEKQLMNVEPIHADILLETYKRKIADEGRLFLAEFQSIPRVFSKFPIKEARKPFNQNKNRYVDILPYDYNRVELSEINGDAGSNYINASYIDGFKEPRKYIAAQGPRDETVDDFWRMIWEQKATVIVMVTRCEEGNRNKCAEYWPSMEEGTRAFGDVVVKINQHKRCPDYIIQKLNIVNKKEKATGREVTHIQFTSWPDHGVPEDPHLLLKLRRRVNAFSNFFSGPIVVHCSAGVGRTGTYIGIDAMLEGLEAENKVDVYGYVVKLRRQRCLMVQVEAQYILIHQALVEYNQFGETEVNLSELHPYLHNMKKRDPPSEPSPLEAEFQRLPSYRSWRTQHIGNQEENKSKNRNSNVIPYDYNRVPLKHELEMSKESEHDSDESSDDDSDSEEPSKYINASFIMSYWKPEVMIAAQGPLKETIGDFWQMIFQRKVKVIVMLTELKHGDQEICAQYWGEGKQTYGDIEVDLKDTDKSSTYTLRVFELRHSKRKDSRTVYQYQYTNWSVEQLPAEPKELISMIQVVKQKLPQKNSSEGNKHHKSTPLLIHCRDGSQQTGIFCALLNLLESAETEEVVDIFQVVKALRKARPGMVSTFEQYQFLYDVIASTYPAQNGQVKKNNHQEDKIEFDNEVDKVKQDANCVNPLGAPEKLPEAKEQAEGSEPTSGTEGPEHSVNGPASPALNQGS
Sequence of human p21 Activated Kinase 4 (PAK4), PAK4 (gene 10298) (O96013 whole entry, looked up): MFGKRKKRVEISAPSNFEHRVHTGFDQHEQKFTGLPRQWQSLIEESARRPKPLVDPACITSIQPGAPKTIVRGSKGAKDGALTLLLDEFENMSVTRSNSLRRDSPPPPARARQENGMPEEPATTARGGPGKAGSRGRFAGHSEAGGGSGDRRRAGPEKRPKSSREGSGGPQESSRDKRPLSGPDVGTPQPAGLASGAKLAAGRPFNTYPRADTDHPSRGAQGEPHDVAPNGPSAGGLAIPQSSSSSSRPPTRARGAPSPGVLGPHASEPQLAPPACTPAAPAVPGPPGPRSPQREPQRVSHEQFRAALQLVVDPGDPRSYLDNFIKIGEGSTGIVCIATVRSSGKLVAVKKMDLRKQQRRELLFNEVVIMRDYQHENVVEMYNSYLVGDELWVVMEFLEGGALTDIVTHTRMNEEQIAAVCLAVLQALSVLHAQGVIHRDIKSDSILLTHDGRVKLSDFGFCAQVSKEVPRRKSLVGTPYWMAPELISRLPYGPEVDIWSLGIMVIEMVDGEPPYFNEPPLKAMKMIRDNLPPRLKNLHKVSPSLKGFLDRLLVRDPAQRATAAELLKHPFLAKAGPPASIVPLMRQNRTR
Sequence of rat Monoamine Oxidase, MAO-B, Central (MAOBC), Maob (gene 25750) (P19643 whole entry, looked up): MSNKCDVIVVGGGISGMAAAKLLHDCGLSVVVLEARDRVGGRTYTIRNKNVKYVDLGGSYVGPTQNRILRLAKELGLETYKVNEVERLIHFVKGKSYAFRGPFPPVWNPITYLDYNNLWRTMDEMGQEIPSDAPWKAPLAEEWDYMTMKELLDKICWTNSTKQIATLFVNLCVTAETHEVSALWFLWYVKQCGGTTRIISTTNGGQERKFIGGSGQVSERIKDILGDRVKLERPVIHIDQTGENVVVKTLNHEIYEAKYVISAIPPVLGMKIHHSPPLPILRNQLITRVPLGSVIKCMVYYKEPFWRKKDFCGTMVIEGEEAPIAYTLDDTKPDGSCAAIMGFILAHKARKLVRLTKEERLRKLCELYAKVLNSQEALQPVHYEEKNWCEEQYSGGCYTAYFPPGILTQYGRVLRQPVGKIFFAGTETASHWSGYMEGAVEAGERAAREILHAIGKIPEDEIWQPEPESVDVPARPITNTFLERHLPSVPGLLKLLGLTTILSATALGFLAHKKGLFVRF
Sequence of rat Oxytocin Receptor (OXT), Oxtr (gene 25342) (P70536 whole entry, looked up): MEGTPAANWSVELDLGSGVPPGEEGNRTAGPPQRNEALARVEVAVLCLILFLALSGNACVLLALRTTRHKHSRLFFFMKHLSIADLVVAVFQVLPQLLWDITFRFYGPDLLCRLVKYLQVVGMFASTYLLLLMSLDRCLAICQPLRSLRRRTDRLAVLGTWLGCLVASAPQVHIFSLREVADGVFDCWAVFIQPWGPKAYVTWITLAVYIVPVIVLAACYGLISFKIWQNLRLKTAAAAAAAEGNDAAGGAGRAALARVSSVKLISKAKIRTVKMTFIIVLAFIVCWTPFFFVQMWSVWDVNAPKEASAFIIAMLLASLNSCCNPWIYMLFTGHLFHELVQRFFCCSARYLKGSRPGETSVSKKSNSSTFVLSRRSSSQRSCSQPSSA
Sequence of rat Monoamine Oxidase, MAO-B, Peripheral (MAOBP), Maob (gene 25750) (P19643 whole entry, looked up): as the sequence (P19643 whole entry, looked up) above

`Cc1cc(=O)[nH]c(=S)[nH]1`: in assay [1], the compound was classed as inactive.

For `CC(C)(c1cc(Br)c(O)c(Br)c1)c1cc(Br)c(O)c(Br)c1`, the call in assay [1] and in assay [2] was inactive.

As for `CCCCc1nc2cccnc2n1Cc1ccc(-c2ccccc2-c2nnn[nH]2)cc1`, the AC50 in assay [1] was 2.25 µM (active). In addition, the result in assay [3] was inactive.

With `c1ccc2n[nH]nc2c1`, the compound was called inactive in [1]. Further, in assay [4], the half-maximal activity concentration (AC50) was 25 µM (active) and the outcome was inactive.

Consider `CCCCCCCCCC`, for which the outcome in [1], in assay [5], in assay [6] and in [7] was inactive.

On to `CN1CCN(Cc2cc(-c3ccc4[nH]c(=O)oc4c3)co2)[C@@H](c2ccc(F)cc2)C1`, for which the concentration at half-maximal activity (AC50) in assay [1] was 10.5 µM (active); in assay [8], 18.2 µM (active); in assay [4], 10.6 µM (active); in assay [9] it was 10.1 µM (active); in [10] it was 22 µM (active).

Consider `CC(=O)NC1(c2cccc(F)c2)CCN(CC[C@@]2(c3ccc(Cl)c(Cl)c3)CN(c3ccccc3)C(=O)CO2)CC1`, for which, in assay [1], the compound was classed as inactive.

Regarding `CC(=O)OC1CC(C)OC(C)O1` (stereo not given), in [1], the compound was classed as inactive.

`O=[Si]=O`: the outcome in assay [11] was inactive.

For `Nc1ccc(C(=O)O)cc1`, in assay [1], the result was inactive.

Turning to `CCCCCCCCOC(=O)c1cc(O)c(O)c(O)c1`, in [1], the AC50 was 13.9 µM (active). Further, the call in [4] and in assay [12] was inactive.

Consider `O=C1O[C@H]([C@H](O)CO)C(O)=C1O`, for which the compound was classed as inactive in [11].

On to `CCCCC(CC)COC(=O)CC(C(=O)OCC(CC)CCCC)S(=O)(=O)O` (stereo not given), for which the result in assay [1] was inactive. Besides, the concentration at half-maximal activity (AC50) in assay [3] is 25 µM (active).

As for `CC[C@H]1OC(=O)[C@H](C)[C@@H](O[C@H]2C[C@@](C)(OC)[C@@H](O)[C@H](C)O2)[C@H](C)[C@@H](O[C@@H]2O[C@H](C)C[C@H](N(C)C)[C@H]2O)[C@](C)(O)C[C@@H](C)C(=O)[C@H](C)[C@@H](O)[C@]1(C)O`, the compound was called inactive in assay [11].

As for `O=C(O)[C@H](O)[C@@H](O)C(=O)O`, in [11], the call was inactive.

As for `NC(=O)N1C(=O)C(C(=O)c2cc(Cl)cs2)c2cc(F)c(Cl)cc21` (stereo not given), the outcome in assay [11] and in [3] was inactive. Moreover, the AC50 in assay [5] was 25 µM (active).

As to `CCCCOC(=O)CC(CC(=O)OCCCC)(OC(C)=O)C(=O)OCCCC`, in assay [1], the compound was called inactive.

Regarding `O=C(O)c1cccc(C(=O)O)c1`, the half-maximal activity concentration (AC50) in [1] was 13 µM (active). The call in [8] was inactive.

Consider `COC(=O)c1ccccc1O`, for which, in assay [1], the compound was called inactive.

For `Cc1c(C)c2c(c(C)c1O)CCC(C)(COc1ccc(CC3SC(=O)NC3=O)cc1)O2` (stereo not given), the half-maximal activity concentration (AC50) in assay [1] is 6.75 µM (active); in assay [4], 25 µM (active). Moreover, the outcome in assay [12], in [2] and in assay [13] was inactive.

For `CC(C)c1cccc(C(C)C)c1N1C(=O)c2ccc(O)cc2C1=O`, the call in assay [11], in [5] and in assay [14] was inactive.

Regarding `Cc1ccc(N)c([N+](=O)[O-])c1`, the concentration at half-maximal activity (AC50) in assay [5] was 25 µM (active).

For `C=C1CC[C@H]2O[C@]2(C)CC[C@@H]2[C@@H]1CC2(C)C`, the compound was classed as inactive in assay [5].

Regarding `O=C1C=CC(=O)O1`, the result in assay [5] was inactive.

As for `N#Cc1ccc(CC(=NNC(=O)Nc2ccc(OC(F)(F)F)cc2)c2cccc(C(F)(F)F)c2)cc1`, the call in assay [5] was inactive.

With `C[C@]12C[C@H](O)[C@H]3[C@@H](CCC4=CC(=O)CC[C@@]43C)[C@@H]1CC[C@@H]2C(=O)CO`, the compound was classed as inactive in [11] and in [3].

Take `CCCC(C)C=O` (stereo not given): the compound was called inactive in [5].

As for `CC1(C)CC(N=C=O)CC(C)(CN=C=O)C1` (stereo not given), the AC50 in assay [11] was 25 µM (active). For the same compound, the compound was called inactive in assay [4].

As to `CCN(CC)CC`, the AC50 in assay [5] was 3.58 µM (active).

With `CC(C)c1ccccc1N`, in assay [5], the concentration at half-maximal activity (AC50) is 12.4 µM (active).

Take `C=CC(=O)OCC(Br)CBr` (stereo not given): the compound was classed as inactive in assay [5].

For the compound `CCC(C)C(=O)OC` (stereo not given), the compound was classed as inactive in assay [5].

As to `Cc1cncc(C)c1`, in assay [5], the compound was classed as inactive.

Consider `CCCCCC1=CCCC1=O`, for which the concentration at half-maximal activity (AC50) in assay [5] is 16.3 µM (active).

With `CC1CCC(C(C)(C)O)CC1` (stereo not given), in assay [5], the AC50 is 1.56 µM (active).

A word on the AC50: it is the concentration giving half of the maximal activity seen.
